Screening data from PubChem BioAssay.
Compounds with a hit are over-represented: about 1.9% of the library has one in this group of screens.
IL-2 act: qHTS of IL-2 Activators. IL-2 activation reporter assay, cell-based qHTS; stimulated with anti-CD3/CD4/CD28 beads; in transgenic mouse T cells. AID 652025, 2013. 360,000 tested, 0.065% active. activation, % (series mostly up to about 46 µM); in the data active = activation above about 50%; inconclusive = mostly about 30% to 49%; note: 0% is about no effect
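Readout: EGFP and DsRed signals by fluorescent plate cytometry. Unstimulated transgenic mouse T cells received compound 60 min before antibody-bead stimulation, then incubated 18 h at 37 degrees C.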
NPSR antag: qHTS Assay for Antagonists of the Neuropeptide S Receptor: cAMP Signal Transduction; Q6W5P4; CHO-NPSR cells, cAMP TR-FRET, antagonist mode; Potency, µM (doses to about 38.3 µM), inactives show at the top dose activity change, negative = inhibition, actives largely listed as inhibitors; 220,000 tested, 1% active; note: potency is the fitted concentration of half-maximal effect; % is set by controls: 0 for no effect and ±100 for the full control effect; nearly all actives have a fitted effect of over 50% in size
Target sequence (Q6W5P4 whole entry, looked up): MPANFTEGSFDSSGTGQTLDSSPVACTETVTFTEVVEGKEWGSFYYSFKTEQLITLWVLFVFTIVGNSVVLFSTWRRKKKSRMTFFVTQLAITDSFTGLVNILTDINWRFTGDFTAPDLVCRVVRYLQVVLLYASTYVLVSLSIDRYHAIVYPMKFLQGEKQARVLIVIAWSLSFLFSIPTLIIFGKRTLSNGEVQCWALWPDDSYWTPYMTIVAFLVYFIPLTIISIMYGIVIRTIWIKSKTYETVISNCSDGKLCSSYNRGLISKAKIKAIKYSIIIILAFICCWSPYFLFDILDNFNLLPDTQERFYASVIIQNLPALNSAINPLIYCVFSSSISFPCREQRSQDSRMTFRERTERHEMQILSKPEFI
BRCA1 expr act: qHTS Assay to Identify Small Molecule Activators of BRCA1 Expression; 380,000 tested, 1.1% active; AID 624202, 2012; Potency, µM (titrated, usually from 46.1 µM), inactives show at the top dose activation, usual class: activators; MCF7-BRCA1-FFLuc reporter, luminescence, 48 h; response scale: scaled: vehicle 0%, 10 µM genistein 100%; note: potency is the fitted concentration of half-maximal effect; nearly all actives have a fitted effect of over 80% in size
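MCF7-BRCA1-FFLuc, 2000 cells/well; 2 h attach, 37 °C/5% CO2; compound 48 h; luciferase substrate 15 min; luminescence end-point. Norm. to genistein 10 microM max activation and DMSO; concentration-response curves fitted.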
RXFP1 agonist: qHTS Assay for Agonists of the Relaxin Receptor RXFP1. Relaxin receptor 1 (Homo sapiens), Q9HBX9. HEK293T-RXFP1 cAMP TR-FRET, 30 min; response scale: percent of porcine relaxin response, buffer zero. Potency, µM (highest dose often 57.5 µM), without a hit: at the top dose activation, actives largely listed as activators. 370,000 tested, 0.3% active; note: potency is the fitted concentration of half-maximal effect; % is set by controls: 0 for no effect and ±100 for the full control effect; nearly all actives have a fitted effect of over 60% in size
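cAMP rise read by TR-FRET after 30 min, 37C compound exposure (up to 58 uM) in RXFP1-transfected HEK293 cells with Ro 20174 present. EC50 from Hill-equation fits, with 29 nM porcine relaxin as 100% and buffer as basal.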
Giardia kill: Small Molecules that selectively kill Giardia lamblia: qHTS | 340,000 tested, 0.15% active | AID 540267, 2011 | Giardia lamblia trophozoite viability | activity change, % at 7.66 µM, hits read low; in the data active = activity change below about -80%; inconclusive = between about -30% and that limit;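 note: parasites exposed to compound for two days anaerobically before the ATP read; % is set by controls: 0 for no effect and ±100 for the full control effect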
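Giardia trophozoites, 100 cells per well, were exposed to compounds for 48 hrs at 37 deg C under anaerobic conditions; viability was then read as ATP content by bioluminescence after 15-30 min at room temperature.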
RXFP1 antag: qHTS Assay for Antagonists of the Relaxin Receptor RXFP1; Relaxin receptor 1 (Homo sapiens), Q9HBX9; HEK293-RXFP1, relaxin-stimulated cAMP HTRF, 30 min; active compounds read low; activity change, negative = inhibition, % at 57.5 µM; 350,000 tested, 0.59% active;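 active = activity change of -60% or lower, but not beyond a set lower limit; inconclusive = change between -60% and -40%, or beyond the set limit; inactive = change above -40%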; note: % is set by controls: 0 for no effect and ±100 for the full control effect
* = called active by the depositor; ? = inconclusive; / = no result shown; [ ] = dose if it differs, or a comment. Unless noted, calls come from the whole dose curve; as a rule, active = well fitted curve in the direction sought with a large enough effect; inconclusive = small, poorly fitted or top-dose-only effect, or another doubt; inactive = no such curve, though single readings can be large; an effect the other way counts as inactive or inconclusive.

SMILES	IL-2 act	NPSR antag	BRCA1 expr act	RXFP1 agonist	Giardia kill	RXFP1 antag
Cc1ccc(C(=O)NCC2CCCN2S(=O)(=O)c2cccs2)cc1C (stereo not given)	-0.9	/	37.9%	-0.3%	13.8	-1.1
Cc1ccc(-c2cc(N)n3nc(-c4ccc(C)cc4)cc3n2)cc1	-3.7	-5.9%[46.1 µM]	-24.2%	4.2%	-0.4	-1.1
O/N=C/c1ccc(OCc2ccccc2)c(Br)c1	-2.2	-4.2%	?	0.6%	?	-10.2
Cn1c(CCNC(=O)c2ccco2)nc2cc(NC(=O)c3ccco3)ccc21	1.2	-6.3%[46.1 µM]	8.91µM*	0.1%	-17.3	4.9
Cc1cc([N+](=O)[O-])ccc1NC(=O)c1csc(C)c1C	-4.2	/	5.01µM*	10.5%	0.0	-8.4
Cc1ccc(/C=C2\Oc3c(ccc(O)c3CN3CCN(C)CC3)C2=O)cc1	-1.1	7.94µM*	1.2%	8.4%	7.6	-9.0
O=C(CN1C(=O)COc2ccc(S(=O)(=O)N3CCCC3)cc21)NCc1ccccn1	-2.2	-3.4%	-7.6%	0.0%	-19.0	4.5
Nc1cc(=O)[nH]c(=S)[nH]1	/	/	12.2%	/	/	/
NC(=O)c1sc2nc3c(c(-c4ccco4)c2c1N)CCCC3	0.3	-43.6%	9.6%	0.0%	1.8	-2.5
COc1cc(C(=O)NCC2CCCN2S(=O)(=O)c2cccs2)cc(OC)c1OC (stereo not given)	-1.1	/	-5.9%	1.4%	19.0	-82.0*
COc1ccc(C(=O)N2N=C(c3cccs3)CC2c2ccccc2O)cc1 (stereo not given)	-1.1	/	-20.3%	-0.8%	2.6	-1.3
COc1ccccc1NC(=O)Cn1cnc2sc(C(=O)Nc3ccc(OC)c(OC)c3)c(C)c2c1=O	0.3	/	-31.1%	2.7%	-4.0	-71.3*
CN(C)c1ccc(N/C=C/C(=O)c2ccccc2)cc1	2.4	?	?	-3.0%	-4.8	-109.6*
Cc1ccc(C(=O)CSc2nnc(N)s2)c(C)c1	-0.2	8.6%	4.47µM*	-0.4%	-15.6	1.0
O=C(CCCN1CCN(c2ccccc2)CC1)c1ccc(F)cc1	-3.6	/	1.0%	/	/	-3.4
Cc1cc(C)nc(NC(=O)/C=C/c2ccccc2Cl)c1	1.5	-28.1%	3.16µM*	-1.1%	14.9	-21.8
COc1ccc2c(c1OC)C(=O)N1c3ccccc3SC21 (stereo not given)	0.3	11.8%[46.1 µM]	5.01µM*	10.2%	8.8	-5.9
CCCS(=O)(=O)c1ncc(Cl)c(C(=O)N2CCN(c3ccc(OC)cc3)CC2)n1	/	/	/	1.4%	/	?
Cc1ccccc1NC(=O)CSc1nc(-c2ccccc2)cn1-c1ccccc1F	/	/	/	0.4%	/	0.4
Cc1ccc(C(C(=O)NCC2CCCO2)N(C(=O)c2snc(C(N)=O)c2N)c2ccc(C)c(C)c2)o1 (stereo not given)	-4.3	/	-16.2%	2.0%	-4.3	-76.3*
O=C(Nc1ccc(F)c(Cl)c1)Nc1nnc([C@H]2C[C@H](O)[C@@H](CO)O2)s1	-0.2	/	11.2µM*	/	/	/
COc1ccc(Nc2cc(C(=O)NCCCN3CCN(c4ccc(OC)cc4)CC3)c3ccccc3n2)cc1	/	/	/	2.6%	/	-32.5
Nc1nc(N)c(-c2cccc(C(F)(F)F)c2)c(Cc2cccc(C(F)(F)F)c2)n1	-0.5	/	-70.4%	/	-14.4	-92.5*
COc1cc(/C=C(\C#N)C(=O)Nc2ccc(C(=O)O)cc2)ccc1OC(=O)c1cccc(F)c1	1.4	/	2.5%	-0.1%	-29.2	-83.1*
COc1ccc(S(=O)(=O)N2CCOCC2)cc1NC(=O)CSc1nnc2ccccn12	/	7.6%	/	3.55µM*	/	/
SMILES	IL-2 act	NPSR antag	BRCA1 expr act	RXFP1 agonist	Giardia kill	RXFP1 antag
CC1Cc2cc(-c3csc(N)n3)ccc2O1 (stereo not given)	-0.5	/	3.16µM*	0.4%	-1.5	-3.8
COC(=O)C1=C[C@@H](C(=O)OC)[C@@H]2C3=C(C(=O)[C@@]2(C)NC(=O)c2ccccc2)[C@H](C)[C@@H]2C(=O)N(c4ccccc4)C(=O)[C@@H]2[C@@H]3C1	/	/	/	/	29.5	/
COc1cccc(/C=C/C(=O)NCC2CCCCC2)c1	0.3	/	53.3%	/	-1.0	-4.0
Cc1cc(C)c(C(=O)CSc2nnc(N)s2)cc1C	0.7	-14.1%	55.9%	0.5%	-5.9	21.5
COc1ccc(OCc2cc(C(=O)N(C)Cc3cc(C)no3)no2)c(Cl)c1	-0.4	/	3.98µM*	1.2%	-9.2	5.4
Cc1cc(C(=O)Nc2ccc([N+](=O)[O-])cn2)cs1	1.1	/	3.16µM*	0.6%	12.5	19.7
O=C(CCCn1ccc2cc(S(=O)(=O)N3CCCC3)ccc21)NCc1ccc(Cl)cc1	/	/	/	2.4%	/	-2.4
CC1=CC(C)(C)Nc2ccc(OC(=O)CN3C(=O)c4ccccc4C3=O)cc21	10.1	7.94µM*	-80.3%	0.7%	-6.1	-6.2
N/C(=N\OC(=O)COc1ccc2ccccc2c1Br)c1ccccn1	-2.2	-57.2%	10µM*	15.8µM*	25.9	5.4
CCCN(Cc1cc2cccc(C)c2[nH]c1=O)C(=O)c1cccc(Cl)c1	/	/	/	5.1%	/	-15.1
CCOC(=O)c1oc2ccc(CNC3CCCCC3)c(Cl)c2c1C	-0.7	3.2%	-10.2%	2.9%	-1.8	26.0
CC(=O)N1CCc2cc(S(=O)(=O)NCCC(=O)Nc3cc(C)cc(C)c3)ccc21	-1.9	-4.8%[46.1 µM]	-9.0%	0.8%	3.6	11.5
O=C(Nc1ccc(F)cc1)c1nc(S(=O)(=O)Cc2ccccc2)ncc1Cl	-3.9	/	-43.9%	-2.4%	-1.8	-104.8*
COc1ccc(OC)c(NC(=O)CN(C)S(=O)(=O)c2ccc(C(=O)N3CCOCC3)s2)c1	/	/	-17.7%	5.1%	/	/
Clc1ccc(OCCCN2CCCCC2)c(Br)c1	-0.5	6.4%	10µM*	1.9%	12.5	-12.4
O=C(Nc1ccccc1Br)c1cnn2c1NC(=C1CC1)C=C2C(F)F	/	/	-23.7%	/	/	/
CC(=O)c1ccc(S(=O)(=O)Nc2ccc(-c3ccc(N4CCCCC4)nn3)cc2)cc1	/	/	/	0.6%	/	-30.1
COc1cccc(NC(=O)Cn2c(=O)n(Cc3ccc(C(=O)NCc4ccc5c(c4)OCO5)cc3)c(=O)c3ccccc32)c1	/	/	6.1%	3.1%	/	/
COc1ccc(Nc2nc(N)c3cc(OC)c(OC)cc3n2)cc1	/	/	/	0.8%	/	-8.8
CCOC(=O)C1CCN(c2nc(-c3ccccc3)nc3c2oc2ccccc23)CC1	-0.1	12.6µM*	-40.5%	-0.9%	-11.4	-9.8
O=C(COc1ccccc1/C=C1\SC(=S)NC1=O)Nc1ccc(F)cc1	-0.8	/	-66.1%	/	8.5	-69.5*
O=C(O)Cc1ccc2sc(-c3ccccc3)nc2c1	1.0	-21.2%	62.5%	14.0%	-9.6	/
COc1cccc(/C=N/Nc2nccnc2Cl)c1O	0.2	-2.7%	-61.6%	-0.3%	2.8	-69.7*
CCc1ccccc1NC(=O)CSc1nc2c(c(-c3ccco3)c1C#N)CCCC2	-1.2	?	-2.6%	?	-5.5	-9.6
CCN(CC)S(=O)(=O)c1ccc(NC(=S)NC(=O)CC(C)C)cc1	-2.2	-26.9%	-15.4%	0.6%	-3.3	-2.7
CC(=O)O[C@@H]1CC2C3CCc4cc(OC(=O)c5ccccc5)ccc4C3CCC2(C)[C@H]1OC(C)=O (stereo not given in full)	/	/	/	/	/	-13.1
C[N+]1(CC(=O)c2c3ccccc3cc3ccccc23)CCOCC1	/	/	3.2%	/	/	/
COc1cccc(NC(=O)Nc2nccc(C)n2)c1	-3.7	12.3%	0.1%	-3.7%	?	10.5
